The text below walks through data of PubChem BioAssay AID485290 (National Center for Advancing Translational Sciences (NCATS), 2010).

Values joined by “and” are separate entries in the source; they are usually repeats but may differ in a detail not shown here. Equal entries are not always repeated. The campaign covered roughly 350,000 compounds. About 990 (0.28%) were called active. Entries that show only a call come without a potency. About 2% were inconclusive and are not listed. Calls come from the whole dose curve; as a rule, active = well fitted inhibition curve with a large enough effect; inconclusive = small, poorly fitted or top-dose-only effect; inactive = no such curve, though single readings can be large or run the other way. The full list was thinned out, with actives kept by preference. Where a structure was tested more than once in an assay, its records may differ in their call.
Potency is the fitted concentration of half-maximal effect.

The target in the assay is Tyrosyl-DNA phosphodiesterase 1 (Homo sapiens) (UniProt Q9NUW8). Put plainly: qHTS Assay for Inhibitors of Tyrosyl-DNA Phosphodiesterase (TDP1). Note: nearly all actives have a fitted effect of over 40% in size. The conditions noted are these: recombinant TDP1, AlphaScreen DNA substrate cleavage; series mostly up to 130 µM. From the text: NIH Molecular Libraries Probe Production Network [MLPCN]
Chain of Tyrosyl-DNA phosphodiesterase 1 (Homo sapiens) (Q9NUW8 whole entry, looked up): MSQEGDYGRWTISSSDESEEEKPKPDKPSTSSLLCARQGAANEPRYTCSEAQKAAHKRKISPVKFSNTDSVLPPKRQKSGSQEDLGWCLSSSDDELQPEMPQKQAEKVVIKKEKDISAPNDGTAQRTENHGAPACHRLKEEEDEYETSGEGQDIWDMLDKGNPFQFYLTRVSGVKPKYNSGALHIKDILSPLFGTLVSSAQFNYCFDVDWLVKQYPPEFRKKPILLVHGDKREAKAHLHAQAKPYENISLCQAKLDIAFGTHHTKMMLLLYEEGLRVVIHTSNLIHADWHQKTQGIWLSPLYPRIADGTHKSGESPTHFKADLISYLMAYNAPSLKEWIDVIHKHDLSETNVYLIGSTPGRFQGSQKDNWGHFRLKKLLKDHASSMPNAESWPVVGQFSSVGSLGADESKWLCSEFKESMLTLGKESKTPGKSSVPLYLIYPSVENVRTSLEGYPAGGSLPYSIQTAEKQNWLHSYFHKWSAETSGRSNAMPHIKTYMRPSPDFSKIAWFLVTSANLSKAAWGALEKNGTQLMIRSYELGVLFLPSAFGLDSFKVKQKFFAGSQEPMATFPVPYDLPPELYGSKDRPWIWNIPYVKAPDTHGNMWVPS
NIH Chemical Genomics Center [NCGC]
Assay Provider: Yves Pommier and Christophe Marchand, National Cancer Institute
Assay Title: qHTS Assay for Inhibitors of Tyrosyl-DNA Phosphodiesterase (TDP1); note: nearly all actives have a fitted effect of over 40% in size
Human tyrosyl-DNA phosphodiesterase I (Tdp1) is a rational anticancer target because this enzyme is involved in the repair of DNA lesions created by the trapping of human DNA topoisomerase I (Top1) following treatment by anticancer agents such as camptothecins. Recombinant Tdp1 was expressed and purified from E. coli in the laboratory (Anthony et al, Nucleic Acids Research, 2007, Vol. 35, 4474-4484). A Tdp1 DNA substrate bearing a 5' biotin and a 3' phospho-tyrosine was obtained by custom synthesis. This oligonucleotidic DNA substrate was subsequently coupled to a fluorescein isothiocyanate (FITC) group via the free amino group present on the phospho-tyrosine. Tdp1 was screened against the NCGC small molecule library using the AlphaScreen (AS) detection method in which a streptavidin donor AS bead is bound at the 5' end and an anti-FITC AS acceptor bead is bound at the 3' end of the DNA oligonucleotidic substrate. In the presence of Tdp1, the enzyme cleaves the tyrosine-FITC group, leaving a 3' end phosphate on the DNA substrate. This cleavage reaction results in a loss of signal in AS.
[1] 3 ul of buffer is dispensed in columns 3 & 4 as negative control (no enzyme and maximum signal),
[2] 3 ul of enzyme (1 nM final) is dispensed in columns 1,2, 5-48,
[3] 1 ul of substrate (15 nM final) is dispensed throughout the plate,
[4] 1 ul of AS donor/acceptor bead mix (10 ug/ml final) is dispensed throughout the plate
3 ul of Tdp1 enzyme is dispensed to 1536-well Kalypsys black solid bottom plates. Compounds and controls (23 nl) are transferred via Kalypsys Pin Tool. The plates are incubated for 15 min at room temperature, and then 1 ul of substrate is added to start the reaction. After 5 min incubation at room temperature, 1 ul of AS donor/acceptor bead mix is added and the plates are further incubated for 10 min at room temperature. The detection is then performed on a PerkinElmer Envision reader.
On the technique in general: qHTS replaces the single test concentration by a dilution series.
Regarding `Cc1cccc(Nc2nc(-c3ccccc3)cs2)n1`, the Potency entry was “inactive”.
With `Nc1ccc2c3c(cccc13)C(=O)NC2=O` the entry was “inactive and 50.1 µM (active)”; with `Cc1cc2c(s1)c1cnn(Cc3c(F)cccc3Cl)c(=O)c1n2C`, “inactive”.
Under `COC(=O)c1ccccc1S(=O)(=O)Nc1ccc(OC)cc1` stands “inactive”; under `C=CCn1c(CSc2nc3ccccc3s2)nnc1SCC(=O)NCc1ccco1`, 50.1 µM (active).
With `CCSc1nnc(NC(=O)c2cc(=O)c3cc(C)c(C)cc3o2)s1` the entry was “inactive”.
On to `CCN(CCCNC(=O)c1ccc(Sc2ccc(C)cc2)c(NC(C)=O)c1)c1cccc(C)c1`, for which the Potency result was “inactive”.
Under `COc1ccc(C(=O)CSc2c(C(C)C)cnc3c2c(=O)n(C)c(=O)n3C)cc1` stands “inactive”; under `N#Cc1nc(Nc2cccc(Cl)c2)nc(NC2CCCC2)n1`, “inactive”; under `Cc1ccc(C(=O)O)cc1-c1ccc(/C=C2\SC(=O)N(CC(=O)Nc3ccc4c(c3)OCO4)C2=O)o1`, 10 µM (active).
`COc1cccc(NC(=O)C(=O)NCC(c2ccc3c(c2)OCO3)N2CCN(C)CC2)c1` (stereo unspecified): the Potency result is “inactive”.
Under `CC(=O)c1ccc(S(=O)(=O)N(C)CCCC(=O)N(C)Cc2ccccc2F)cc1` stands 79.4 µM (active).
Under `CCOC(=O)C1=C(C)c2ccccc2OC1C(=O)OCC` (stereo unspecified) stands “inactive”.
Under `CC1CCCN(C(=O)c2cc(-c3ccco3)nc3ccccc23)C1` (stereo unspecified) stands “inactive”; under `NC(=O)CSc1nnc(NC(=O)c2ccc3ccccc3c2)s1`, “inactive”.
`Cc1cnc(NC(=O)CSc2nnc(C)s2)s1`: the Potency entry is “inactive”.
As to `CCCC(=O)N1CCN(c2nc3c(OC)ccc(C)c3s2)CC1`, the Potency result was “inactive”.
As to `O=C1N/C(=C/c2cccn2-c2ccccc2)C(=O)N1c1cccc(Cl)c1`, the Potency entry was “inactive”.
Under `Cc1cc(C)c2oc(-c3cccc(NC(=O)c4cccc(F)c4)c3C)nc2c1` stands “inactive”; under `Cc1csc(NC(=O)CSc2nc(=O)cc(N)n2-c2ccc(F)cc2)n1`, “inactive”.
Under `N#Cc1c(N2CCCCC2)nc(N)c2c(N)nc(SCC(=O)O)cc12` stands 50.1 µM (active); under `COc1ccc(C(=O)Nc2cccc(C(=O)OCc3cc(=O)n4c5c(sc4n3)CCCC5)c2)cc1`, “inactive”.
With `CCc1ccc(NC(=O)CN2CCSc3ccc(S(=O)(=O)N4CCCC4)cc32)cc1` the entry was “inactive”; with `Cc1cc(C)cc(C(=O)NC2C(=O)N3C(C(=O)O)=C(CSc4nnc(C)s4)CSC23)c1` (stereo unspecified), “inactive”; with `Cc1ccc(-c2nn3c(=O)cc(CN4CCN(C(=O)Nc5cccc(C(F)(F)F)c5)CC4)nc3s2)cc1`, “inactive”.
Consider `Cc1ccc2ccc3c(c2n1)NS(=O)(=O)c1ccccc1-3`, for which the Potency result is “inactive”.
As for `N#Cc1ccc(OC2=NS(=O)(=O)c3ccccc32)cc1`, the Potency result was “inactive”.
With `CN(C)S(=O)(=O)c1cccc(-c2nn(-c3ccccc3)cc2/C=C2\SC(=S)N(CC(=O)O)C2=O)c1` the entry was “inactive”; with `Cc1ccc(Cn2ncc3c4sc(C)cc4n(C)c3c2=O)c(C)c1`, “inactive”.
With `Cc1ccc(OCc2cc(C(=O)N(C)CCc3ccccc3)no2)cc1C` the figure was 50.1 µM (active); with `COc1cccc(NC(=O)c2ccc3nc(CCc4ccccc4)oc3c2)c1`, “inactive”; with `CC(=O)c1sc2nc(SCC(=O)N3CCCCC3)[nH]c(=O)c2c1C`, “inactive”.
Turning to `Cc1cccc(N2CCN(C(=O)c3cccc(S(=O)(=O)N4CCc5ccccc5C4)c3)CC2C)c1` (stereo unspecified), the Potency entry was “inactive”.
With `O=C1CSc2ccc(C(=O)NCc3ccccn3)cc2N1`, the Potency entry is “inactive”.
With `COc1ccc(NC(=O)CSc2nc(NS(=O)(=O)c3ccc(C)cc3)cc(=O)[nH]2)cc1`, the Potency was 20 µM (active).
For the molecule `O=C(Nc1ccc(F)cc1F)c1ccc2c(=O)n3c(nc2c1)CCCCC3`, the Potency result is “inactive”.
Under `CC(=O)NS(=O)(=O)c1ccc(NC(=O)C2C3C=CC(C3)C2C(=O)O)cc1` (stereo unspecified) stands 79.4 µM (active); under `Cc1cc(C(=O)OCC(=O)N2c3ccccc3NC(=O)C2(C)C)c(C)n1-c1ccccc1`, “inactive”; under `CCOC(=O)c1scc(-c2ccccc2)c1S(=O)(=O)Nc1ccccc1F`, “inactive”.
Take `Cc1ccc(-n2ncc3c(NCCCn4ccnc4)ncnc32)cc1Cl`: the Potency result was “inactive”.
As to `COc1ccc(C2Nc3ccccc3C(=O)N2Cc2ccc(Cl)cc2)cc1COc1ccc(NC(C)=O)cc1` (stereo unspecified), the Potency entry was “inactive”.
With `COc1ccc(-c2nc3sc(CCNC(=O)C(C)(C)C)c(C)n3n2)cc1`, the Potency result was “inactive”.
With `Cc1ccc2nc(-c3ccncc3)cc(C(=O)Nc3ccc(OC(F)F)cc3)c2c1` the figure was 50.1 µM (active); with `O=C(CNC(=O)c1ccccc1)OC(C(=O)Nc1cc([N+](=O)[O-])ccc1F)c1ccccc1` (stereo unspecified), “inactive”.
Under `CCOC(=O)c1sc2nc(CSc3ccccc3)[nH]c(=O)c2c1C` stands “inactive”; under `CCn1c(COc2ccccc2)nnc1SCC(=O)NCc1ccco1`, “inactive”.
`O=S(=O)(c1cccc(C(F)(F)F)c1)N1CCN(c2nc(-c3cccs3)nc3ccccc23)CC1`: the Potency entry is “inactive”.
Take `Cc1ccc(C2C=C(c3ccc(Cl)cc3)Nc3nc(NC(=O)CCC(=O)O)nn32)cc1` (stereo unspecified): the Potency result was “inactive”.
`Cc1nnc(SCC2=C(C(=O)O)N3C(=O)C(NC(=O)Cn4nc(C)c(Cl)c4C)C3SC2)s1` (stereo unspecified): the Potency result is “inactive”.
With `Cc1cc(C)c2nc(-c3ccco3)cc(C(=O)O)c2c1` the figure was 3.55 µM (active); with `O=C(OCC#CCSc1nnc(-c2ccco2)o1)c1ccc(F)cc1`, “inactive”; with `CCc1ccc(OCCCn2c(CCCNC(=O)C3CCCCC3)nc3ccccc32)cc1`, “inactive”.
In the case of `CCCCCC(=O)Nc1ccc(S(=O)(=O)Nc2ccc(Cl)nn2)cc1`, the Potency entry was “inactive”.
Consider `CN1C(=O)/C(=C\c2ccc(-c3ccccc3)o2)SC1=S`, for which the Potency result was “inactive”.
Under `CCc1ccccc1NC(=O)c1ccc2nc(CCc3ccccc3)oc2c1` stands “inactive”.
As for `N#Cc1nc(Nc2cc(F)cc(Cl)c2)nc(NC2CCCC2)n1`, the Potency entry is “inactive”.
On to `CC(C)c1ccc(NC(=O)c2ccc(Cn3nc(N4CCN(c5ccccc5)CC4)ccc3=O)o2)cc1`, for which the Potency result is “inactive”.
Consider `Cc1nn2c(=O)cc(COC(=O)c3cccc(NC(=O)COc4ccccc4Cl)c3)nc2s1`, for which the Potency result was “inactive”.
With `O=C(CNC(=O)c1ccc(Cl)cc1Cl)OC(C(=O)Nc1cc(C(F)(F)F)ccc1Cl)c1ccccc1` (stereo unspecified) the entry was “inactive”; with `NC(=O)CSc1nnc(NC(=O)c2ccc(Br)o2)s1`, 56.2 µM (active); with `O=C(Nc1nc(-c2cccnc2)cs1)c1ccccc1F`, “inactive”.
Under `O=C(Nc1nnc(-c2ccc(Cl)cc2)o1)c1ccccc1Br` stands “inactive”; under `Oc1c(C(c2ccc(F)cc2)N2CCN(Cc3ccccc3)CC2)sc2nc(-c3ccco3)nn12` (stereo unspecified), “inactive”; under `Cc1ccccc1Nc1nc(-c2cccnc2)cs1`, 100 µM (active).
With `COC(=O)c1ccccc1NC(=O)c1ccc(C#N)cc1` the entry was “inactive”.
In the case of `Cc1cc(=O)oc2cc(OC(C)C(=O)Nc3ccc(N4CCOCC4)cc3)ccc12` (stereo unspecified), the Potency entry is “inactive”.
